Among all 1,400 compounds or so, about 100 (7.1%) were called active. How the calls were made is not given here. Only a sample is shown. Potency and affinity values are given separately.
assay: viability loss in Vero cells – cell-based, plate reader, cherry-pick samples, cytotoxicity control, dose response (AID 687020); details: series mostly up to 19.5 µM; activity change, negative = toxicity: at the top concentration;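 further: compounds incubated with cells for three days before luminescence read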

Structure (SMILES)	activity change, negative = toxicity
C[C@H](CCC(=O)O)[C@H]1CC[C@H]2[C@@H]3CC[C@@H]4C[C@H](O)CC[C@]4(C)[C@H]3C[C@H](O)[C@]12C	-10.8% (inactive)
CC(Oc1ccc(Cl)cc1Cl)C(=O)NCCCN1CCOCC1 (stereo unspecified)	-2.88% (inactive)
Cc1oc2c(C)c3oc(=O)c(CCC(=O)NCCN4CCOCC4)c(C)c3cc2c1C	5.6% (inactive)
O=C(NC1CCCCC1)N[C@H]1C=C[C@@H](CC(=O)N2CCOCC2)O[C@@H]1CO	-5.32% (inactive)
CN(CC(=O)Nc1ccccc1C(=O)NC1CC1)Cc1ccccc1F	-2.83% (inactive)
CCCCCC(=O)NC1CCCCN(C)C1=O (stereo unspecified)	2.66% (inactive)
CC(=O)NCCNc1nc(NCc2cccs2)nc2ccsc12	-8.23% (inactive)
COc1ccc(N2CCN(Cc3nc4c(c(=O)[nH]c(=O)n4C)n3Cc3cccc(Cl)c3)CC2)cc1	-14.8% (inactive)
NC(c1csc(NC(=O)Nc2cccc(Cl)c2)n1)C1CCCCC1 (stereo unspecified)	-6.54% (inactive)
Cc1ccc(Cn2cc(CN3CC(N(C)C)CS3(=O)=O)nn2)cc1 (stereo unspecified)	-29.8% (inactive)
CC(C)(C)OC(=O)NC(CC(=O)OCc1ccccc1)C(=O)O (stereo unspecified)	4.95% (inactive)
O=C(O)C(Cc1ccc(Cl)cc1)NS(=O)(=O)c1ccc(Cl)cc1 (stereo unspecified)	-12.4% (inactive)
O=S(=O)(c1ccc(=S)[nH]c1)N1CCN(Cc2ccccc2)CC1	-9.4% (inactive)
O=C(O)C1C2C=CC(C2)C1C(=O)NCc1ccccc1 (stereo unspecified)	-11.6% (inactive)
O=C(Nc1cc(F)cc(F)c1)c1sc(Cl)nc1-c1ccccc1	-19.5% (inactive)
CCS(=O)(=O)N1CCC2(CC1)OCCN2S(=O)(=O)c1ccccc1	-6.28% (inactive)
NC(=O)C1CCN(C(=O)C2(NC(=O)Nc3cccc(F)c3)CCCCC2)CC1	9.22% (inactive)
CCCCN1C[C@H](Cc2ccccc2)[C@@H](CC(=O)NCc2ccc(OC)cc2)C1=O	-17.5% (inactive)
COc1ccc(CNC(=O)C[C@H]2C(=O)N(Cc3ccccc3)C[C@@H]2Cc2ccccc2)cc1	-16.9% (inactive)
CCCCn1nc(C(=O)Nc2ccc3c(c2)OCO3)c2ccccc2c1=O	-14.3% (inactive)
CO[C@@H]1CN(C)C(=O)c2ccc(NS(=O)(=O)c3cccc(F)c3)cc2OC[C@@H](C)N(C(=O)Cc2cccnc2)C[C@H]1C	-6.46% [at 18 µM] (inactive)

Structure (SMILES)	activity change, negative = toxicity
COc1ccc(-c2csc(C(C)(O)c3ccc(F)c(F)c3)n2)cc1OC (stereo unspecified)	4.66% (inactive)
COc1cc(NC(=O)c2nccn2C)cc(C(=O)Nc2cccc(C(F)(F)F)c2)c1	-11.7% (inactive)
COc1ccc(NC(=O)CN2CCc3ccccc3C2)cc1S(=O)(=O)N1CCOCC1	-4.47% (inactive)
COc1ccc(CCC(=O)Nc2cc(S(=O)(=O)N3CCOCC3)ccc2OC(C)C)cc1	-8.21% (inactive)
CCCNC(=O)N1CC2(C1)CN(Cc1cccc(F)c1)[C@@H](CO)c1[nH]c3cc(OC)ccc3c12	1.05% (inactive)
C[C@@H](NC(=O)[C@@H]1[C@@H](CO)[C@@H]2Cn3c(cccc3=O)[C@@H]2N1CC1CCCC1)c1ccccc1	-15.9% (inactive)
CC(Oc1ccc2ccc(=O)oc2c1)C(=O)NC(Cc1c[nH]c2ccc(O)cc12)C(=O)O (stereo unspecified)	-5.7% (inactive)
O=C(N[C@@H]1CC[C@H](CCNC(=O)C2CCCCC2)O[C@@H]1CO)c1ccccn1	-2.22% (inactive)
COc1ccc(CCN2CC(C(=O)NCCc3ncccc3C)CCC2=O)cc1 (stereo unspecified)	6.79% (inactive)
CCCc1cc(CNC(=O)C2CCC(=O)N(CCc3cccc(F)c3)C2)on1 (stereo unspecified)	-26.1% (inactive)
Nc1ccc2oc(-c3ccccc3Cl)cc(=O)c2c1O	-5.16% (inactive)
COc1ccc(Cl)cc1-c1cc(C(=O)N[C@H](C)c2ccccc2)[nH]n1	-18.1% (inactive)
Cc1ccc(OCCCCNC(C)c2ccccc2)c(C)c1 (stereo unspecified)	-5.1% (inactive)
CC(C)c1ccccc1OCCCCN1CCCCC1	-30.4% (inactive)
Cc1cc(O)c(C(C)C)cc1NC(=O)c1ccccc1Cl	-17.8% (inactive)
Cc1noc(C)c1NC(=O)N(C)C[C@H]1OCCCC[C@H](C)Oc2ccc(NC(=O)NC(C)C)cc2C(=O)N([C@H](C)CO)C[C@@H]1C	-12.9% (inactive)
CCOC(=O)c1cn(CC)c2cc3c(cc2c1=O)OCO3	-2.25% (inactive)
Cc1ccc(NC(=O)c2cc(-c3cc(Cl)ccc3C)n[nH]2)cc1NS(C)(=O)=O	9.63% (inactive)
O=C(NCc1ccccc1)[C@H]1CCCN1C(=O)[C@@H]1CCCN1C(=O)c1ccc(Cl)cc1Cl	-23.7% (inactive)
O=C(NCc1ccccc1)c1ccccc1	-0.227% (inactive)
Cc1noc(C)c1NC(=O)Nc1cccc2c1O[C@@H](CN(C)S(=O)(=O)c1ccc(F)cc1)[C@@H](C)CN([C@@H](C)CO)C2=O	-3.08% (inactive)

Structure (SMILES)	activity change, negative = toxicity
Fc1ccc(CNC2CCN(Cc3ccccc3)CC2)cc1	0.52% (inactive)
C=CCOc1ccccc1CNn1c(C)n[nH]c1=S	-9.09% (inactive)
CN(Cc1ccccc1)C(=O)c1nc[nH]c1C(=O)N1CCN(C(=O)OC(C)(C)C)CC1	-6.81% (inactive)
COC(=O)C[C@H]1CC[C@H]2[C@@H](COc3ccc(NC(=O)c4cnccn4)cc3C(=O)N2C)O1	1.66% (inactive)
CCCCOc1ccc(C(=O)NCCOc2cccc(OC)c2)cc1	-4.01% (inactive)
CS(=O)(=O)NCc1ccc(C(=O)NCCOc2ccccc2)cc1	2.03% (inactive)
Cc1c(Cl)cccc1NC(=O)CNC(=O)C1CC(=O)N(C2CCCC2)C1 (stereo unspecified)	-10.4% (inactive)
Cc1noc(C)c1NC(=O)Nc1ccc2c(c1)C(=O)N([C@@H](C)CO)C[C@H](C)[C@@H](CN(C)C(=O)CCCN(C)C)OCCCC[C@@H](C)O2	-1.38% (inactive)
CN(C)CCCNC(=O)OC1CC2CC1[C@H]1CCCCN1C2=O (stereo partly specified)	-2.19% (inactive)
CCCNC(=O)OC1CC2CC1[C@H]1CCCCN1C2=O (stereo partly specified)	2.02% (inactive)
O=C(NCc1ccccn1)C(=O)NCC1OCCN1S(=O)(=O)c1ccc(Br)cc1 (stereo unspecified)	-6.28% (inactive)
COc1ccc(Cl)cc1NC(=O)CN(C)C(=O)C1COc2ccccc2O1 (stereo unspecified)	-15.1% (inactive)
Cc1noc(C)c1S(=O)(=O)Nc1ccc2c(c1)C(=O)N([C@@H](C)CO)C[C@@H](C)[C@H](CN(C)C(=O)Nc1ccccc1)OCCCC[C@@H](C)O2	-5.09% (inactive)
Cc1cc(C)n2c(Nc3ccc4c(c3)OCCO4)c(CC(C)C)nc2n1	-21.1% (inactive)
Cc1cc(C)n2c(NC3CCCCC3)c(-c3ccccn3)nc2n1	-7.23% (inactive)
Cc1ccc(S(=O)(=O)N2CCN(C(=O)C(O)c3ccccc3)CC2)cc1 (stereo unspecified)	-18.2% (inactive)
COC(=O)C[C@@H]1OC[C@H](Cc2ccccc2)N1S(=O)(=O)c1ccc(C)cc1	-39.2% (inactive)
Cc1ccc(S(=O)(=O)N2CCN(C(=O)COC(=O)Cc3ccc(Cl)cc3)CC2)c(C)c1	-17.2% (inactive)
COc1ccc(C(C(=O)NCc2ccccc2)n2c(-c3ccncc3)nc3ccccc32)cc1 (stereo unspecified)	-13% (inactive)
